Rows were chosen to be rich in hits. Some 4.1% of all compounds tested hit in one or more screens of this group.
hgDAF-12 ag: H. glycines DAF-12 receptor agonists, primary screen, cell-based, luminescence, HEK293, GAL4 fusion, UAS-luciferase; Nuclear hormone receptor DAF-12 (Heterodera glycines), GAL4 fusion; HEK293 GAL4-hgDAF12 UAS-luciferase reporter, agonist luminescence; normalized to butyrate control; activation, % at 6.8 µM; hit rate 1.8% among 370,000; AID 687014, 2013;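 active means activation above a cutoff set at the mean of all screened compounds plus 3 SD, cut at about 10% in these data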;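 further: 0% = DMSO wells and 100% = sodium butyrate wells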
DAX1 inh-1: DAX1 (NR0B1) inhibitors on StAR promoter, primary screen, cell-based, luminescence, SF-1 (NR5A1), full-length DAX-1; inhibition, % at 6.8 µM; hit rate 1.1% among 370,000; HEK293T StAR-luciferase reporter, SF-1/DAX-1 repression relief;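 active means inhibition above the mean over all tested compounds plus 3 SD, cut at about 3.6% in these data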;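 further: 0% = DAX-1 cells with DMSO and 100% = cells lacking DAX-1 with DMSO; higher inhibition means more luminescence from relief of DAX-1 repression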
ssDAF12 agonist: S. stercoralis DAF-12 nuclear receptor activators, primary screen, cell-based, luminescence, HEK293, GRIP1 co-expression, lit1-tk-luc. Nuclear hormone receptor DAF-12 (Strongyloides stercoralis). HEK293 ssDAF-12/GRIP1 lit1-tk-luc reporter; % of 3 µM dafachronic acid response. activation, % at 6.8 µM. hit rate 1% among 370,000;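 active means activation above the mean over all tested compounds plus 3 SD, cut at about 0.9% in these data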;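 further: 0% = DMSO-only wells and 100% = 3 µM delta7-dafachronic acid wells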
DAX1 inh-2: DAX1 (NR0B1) inhibitors, primary screen, cell-based, HEK293, Gal4-DAX1, luciferase luminescence; Nuclear receptor subfamily 0 group B member 1 (Homo sapiens), P51843; HEK293 Gal4-DAX1 luciferase reporter; inhibition, % at 6.75 µM; hit rate 0.99% among 340,000; AID 504766, 2011;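 active means inhibition above the mean over all tested compounds plus 3 SD, cut at about 4.2% in these data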;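 further: 0% = DAX1-transfected cells with DMSO and 100% = empty-vector control cells with DMSO; inhibition shows as a rise in luminescence from relieved DAX1 repression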
Target sequence (P51843 207-470 limits assumed): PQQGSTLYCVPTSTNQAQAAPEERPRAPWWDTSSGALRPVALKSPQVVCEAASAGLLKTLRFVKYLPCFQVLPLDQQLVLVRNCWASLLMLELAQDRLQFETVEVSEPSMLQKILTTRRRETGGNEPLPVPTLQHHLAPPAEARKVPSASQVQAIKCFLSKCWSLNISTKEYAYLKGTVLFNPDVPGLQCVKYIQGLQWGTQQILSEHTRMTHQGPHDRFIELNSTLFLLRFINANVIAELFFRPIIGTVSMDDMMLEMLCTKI
hcDAF12 agonist: H. contortus DAF-12 nuclear receptor activators, primary screen, cell-based, luminescence, HEK293, lit1-tk-luc reporter. AID 652067, 2013. activation, % at 6.8 µM. HEK293 hcDAF-12 lit1-tk-luc reporter; 0% DMSO, 100% Δ7-dafachronic acid. hit rate 1.4% among 370,000;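 active means activation above the mean of all tested compounds plus 3 SD, cut at about 5.5% in these data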;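 further: 100% = response to 3 µM Δ7-dafachronic acid high control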
* = called active by the depositor; . = not tested or not shown.

SMILES	hgDAF-12 ag	DAX1 inh-1	ssDAF12 agonist	DAX1 inh-2	hcDAF12 agonist
O=C(CSc1ncccn1)Nc1cccc2ccccc12	3.3	-0.2	-0.6	0.0	6.2*
COc1ccc(NC(=O)N2CCC(N(C)CCC(C)C)CC2)cc1OC	5.3	-0.5	-0.5	.	-3.3
COC(=O)c1cc2c(c3c4cc(C)ccc4n(C(=O)c4ccccc4)c13)C(=O)N(Cc1ccccc1)C2	-4.2	-1.2	-0.9	.	-0.6
O=C(COc1cc(F)ccc1[N+](=O)[O-])Nc1ccc2c(c1)OCO2	1.9	-1.1	-0.7	0.4	-0.3
N/C(=N\OC(=O)c1ccc2c(c1)OCO2)c1cccc(Br)c1	5.5	0.7	-0.3	-0.5	1.6
Cc1ccc2oc(-c3ccc(NC(=O)CC(C)C)cc3)nc2c1	10.8*	2.5	-0.4	2.0	2.4
COc1ccc(NC(C)=O)cc1NC(C)C(=O)Nc1ccccc1F (configuration not stated)	-2.2	0.3	-0.9	5.7*	0.6
CN(c1cccnc1)c1ccc(NC(=O)Cc2c[nH]c3ccccc23)cc1Br	6.3	0.2	1.5*	.	6.5*
O=C(COc1ccc(Br)cc1Cl)NC(=O)NC1CCCC1	10.2	2.0	0.1	0.7	1.7
COc1ccc(-c2[nH][nH]c(=O)c2NC(=O)c2ccc(C)cc2)cc1	-3.1	-0.2	-1.1	.	-0.9
O=C1c2ccccc2C(=O)N1CSc1nnc(Nc2ccccc2F)s1	-0.7	1.4	-1.4	-2.0	-0.4
Cc1cccc(C)c1NC(=O)c1c[nH]c2ccccc12	6.6	0.8	-0.6	0.7	6.2*
O=Cc1c(-c2ccc(F)cc2)nc2ccccn12	-1.1	0.3	-0.9	-0.2	-1.6
CN1CCN(c2ccc3c(c2)Oc2ccccc2CN(Cc2cn(Cc4ccc(F)cc4)nn2)S3(=O)=O)CC1	-0.8	-1.5	-0.2	.	0.6
O=C1CCc2cc(S(=O)(=O)NC(Cc3ccccc3)C(=O)NCCC3=CCCCC3)ccc2N1 (configuration not stated)	0.0	-0.6	-1.8	4.3*	-2.2
Cc1cc(NC(=O)c2ccc(NS(=O)(=O)c3ccc(F)cc3)cc2)no1	-1.1	-0.8	-1.6	.	-2.1
CC(NC(=O)Cn1cc(Br)c([N+](=O)[O-])n1)c1ccccc1 (configuration not stated)	-1.9	0.1	-0.8	4.3*	1.4
N/C(=N\OC(=O)c1ccc([N+](=O)[O-])cc1Cl)c1ccccn1	9.2	0.4	1.1*	-7.2	6.1*
COc1ccccc1C(=O)Nc1ccccc1SC(=O)c1ccccc1OC	-1.7	-0.3	-0.2	4.3*	4.2
Cc1ccc(-c2nc(C=Nc3ccccc3)c(O)o2)cc1	7.1	1.0	-1.1	1.0	1.1
Nc1ccc(C(=O)NN2C(=O)[C@H](Cl)C2c2ccc(Cl)cc2)cc1 (some centres not stated)	4.5	-3.4	0.0	0.3	5.9*
C[C@@H]1CCCCO[C@H](CN(C)C(=O)Nc2ccc(C(F)(F)F)cc2)[C@@H](C)CN([C@H](C)CO)C(=O)c2cc(NC(=O)Nc3ccc4c(c3)OCO4)ccc2O1	1.5	1.0	-1.0	.	-1.7
C/C(=N\Nc1ccccn1)c1cccs1	10.3	3.9*	-0.4	2.6	2.9
CC1CCc2nc(NC(=O)CN3CCN(c4ccc(F)cc4)CC3)sc2C1 (configuration not stated)	1.5	-1.0	-2.1	6.6*	-1.4
Cc1cccc(NC(=O)C2CCCN2S(=O)(=O)c2cccc3cccnc23)c1C (configuration not stated)	-1.7	-0.4	-1.9	.	-1.5
SMILES	hgDAF-12 ag	DAX1 inh-1	ssDAF12 agonist	DAX1 inh-2	hcDAF12 agonist
Cn1nc(C(F)(F)F)cc1-c1ccc(S(N)(=O)=O)s1	1.5	0.4	-0.8	5.1*	-1.1
CCOC(=O)Cc1nc(N2CCN(CCN)CC2)c2c(C)c(C(=O)OCC)sc2n1	-1.1	0.7	-0.2	.	-3.0
O=C(CCC(=O)Nc1ccc(F)cc1)N/N=C/c1c[nH]c2ccccc12	0.4	-0.6	0.3	-0.6	2.9
COc1ccccc1COC(=O)c1cccc(S(=O)(=O)N(C)Cc2ccccc2)c1	-2.1	-1.3	-0.7	.	1.1
Cc1cc(C(=O)c2ccccc2)nc2ccccc12	-2.4	-0.5	-1.6	-0.7	-2.1
N#C/C(=C(/O)CCl)c1nc(-c2ccccc2)cs1	3.1	1.4	1.3*	-0.1	3.7

Screens deposited in PubChem BioAssay by The Scripps Research Institute Molecular Screening Center.
